# In PubChem BioAssay (EPA / NIEHS):
# Inconclusive results are not listed. Activity calls are given as the source filed them. How the source made its calls: active means hit-call score of the fitted dose curve at least 0.9, where 1 is the maximum; inconclusive means response in the unintended direction; inactive means score below 0.9.
# Molecular target: sheep Cyclooxygenase-1 (Cox1), PTGS1 (gene 443551) (UniProt P05979)
# Test: NVS_ENZ_oCOX1: NovaScreen (NVS) Enzymatic Assay for sheep Cyclooxygenase-1 (Cox1) (AID 2283239);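 further: actives reduce cyclooxygenase activity so potencies are for inhibitors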
# Summary of the method: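 Ovine seminal vesicle extract; absorbance (colorimetric) enzyme read-out at 0.66 h post-dose. Primary: single conc 25 uM, duplicate. Follow-up: concentration series on actives. Activity = signal loss vs DMSO baseline.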
# Sequence of sheep Cyclooxygenase-1 (Cox1), PTGS1 (gene 443551) (P05979 whole entry, looked up): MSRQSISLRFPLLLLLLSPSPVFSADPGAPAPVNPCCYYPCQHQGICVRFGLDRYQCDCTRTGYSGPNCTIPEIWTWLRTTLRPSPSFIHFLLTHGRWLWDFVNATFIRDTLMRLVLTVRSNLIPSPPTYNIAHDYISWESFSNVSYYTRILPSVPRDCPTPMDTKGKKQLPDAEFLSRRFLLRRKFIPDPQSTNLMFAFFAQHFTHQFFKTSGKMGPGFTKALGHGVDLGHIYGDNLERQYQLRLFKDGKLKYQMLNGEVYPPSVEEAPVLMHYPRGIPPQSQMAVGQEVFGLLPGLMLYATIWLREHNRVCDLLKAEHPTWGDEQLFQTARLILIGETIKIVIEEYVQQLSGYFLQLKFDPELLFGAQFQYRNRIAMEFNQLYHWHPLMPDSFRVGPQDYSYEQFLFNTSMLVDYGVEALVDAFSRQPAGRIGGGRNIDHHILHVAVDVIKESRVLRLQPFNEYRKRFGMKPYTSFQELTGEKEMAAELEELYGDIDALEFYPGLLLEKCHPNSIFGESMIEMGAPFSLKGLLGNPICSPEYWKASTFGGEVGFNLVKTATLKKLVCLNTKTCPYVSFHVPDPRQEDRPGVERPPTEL
Structure (SMILES),AC50,outcome
Oc1cccc(O)c1,10.4 µM (active),–
NC(=O)N(O)[C@@H]1C=C[C@H](Oc2cccc(Oc3ccc(F)cc3)c2)C1,–,inactive
N#C[C@@H]1CC(F)(F)CN1C(=O)CNC1CC2CCC(C1)N2c1ncccn1 (some centres undefined),–,inactive
COc1ccc([N+](=O)[O-])cc1N,12.2 µM (active),–
CCCCCCCCCCCCc1ccccc1S(=O)(=O)O,9.01 µM (active),–
Oc1cc2ccccc2c2ccccc12,27.7 µM (active),–
Cc1oc(-c2ccccc2)nc1CCOc1ccc(C[C@H](Nc2ccccc2C(=O)c2ccccc2)C(=O)O)cc1,26.5 µM (active),–

# Molecular target: Adenosine receptor A1 (Bos taurus) (UniProt P28190)
# Sequence (P28190 whole entry, looked up): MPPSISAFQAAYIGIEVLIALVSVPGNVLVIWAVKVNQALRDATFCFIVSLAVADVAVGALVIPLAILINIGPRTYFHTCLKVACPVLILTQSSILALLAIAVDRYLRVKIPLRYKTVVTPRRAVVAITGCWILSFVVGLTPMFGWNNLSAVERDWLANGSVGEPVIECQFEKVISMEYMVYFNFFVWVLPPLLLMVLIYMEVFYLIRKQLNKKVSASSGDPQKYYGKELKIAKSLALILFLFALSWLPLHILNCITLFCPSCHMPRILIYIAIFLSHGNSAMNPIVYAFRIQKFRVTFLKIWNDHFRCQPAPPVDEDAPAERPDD
# Test: NVS_GPCR_bAdoR_NonSelective: NovaScreen (NVS) G Protein-Coupled Receptor Assay for bovine Adenosine Receptor (AdoR), Non-selective Binding (AID 2283244)
# Summary of the method: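 Cell-free binding with membranes from bovine striatum: radioligand displaced by test chemical, read after 1 h by filtration and scintillation. Single-point 25 uM duplicate primary, 50 uM top concentration in follow-up curves, DMSO baseline.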
Structure (SMILES),outcome,AC50
O=C(O)Cc1cc(I)c(Oc2cc(I)c(O)c(I)c2)c(I)c1,inactive,–
Nc1cccc2c(N)cccc12,inactive,–
NC(=O)N1C(=O)C(C(=O)c2cc(Cl)cs2)c2cc(F)c(Cl)cc21 (centres undefined),inactive,–
CCN(CC)CCNc1ccc(CNC=O)c2sc3ccc(OC)cc3c(=O)c12,–,4.38 µM (active)
CC(C)(C)c1ccc(O)c(C(C)(C)C)c1,inactive,–
Cc1cc(CCN2CCN(c3nsc4ccccc34)CC2)cc2c1NC(=O)CC2(C)C,inactive,–

# Test system: guinea pig Leukotriene B4 Receptor (LTB4), gene 100379538
# Test: NVS_GPCR_gLTB4: NovaScreen (NVS) G Protein-Coupled Receptor Assay for guinea pig Leukotriene B4 Receptor (LTB4) (AID 2283247)
# Summary of the method: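 Membranes from guinea pig spleen incubated 2 h with radioligand and compound; bound counts measured by filtration and scintillation. Screened first at 25 uM in duplicate, then actives titrated to a 50 uM top concentration relative to DMSO.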
Structure (SMILES),AC50,outcome
NC(=O)N1C(=O)C(C(=O)c2cc(Cl)cs2)c2cc(F)c(Cl)cc21 (centres undefined),0.585 µM (active),–
CCCCCCCCCCCCc1ccccc1S(=O)(=O)O,7.5 µM (active),–
CCCOC(=O)c1ccc(O)cc1,–,inactive
Cc1cc(CCN2CCN(c3nsc4ccccc34)CC2)cc2c1NC(=O)CC2(C)C,–,inactive
Cc1oc(-c2ccccc2)nc1CCOc1ccc(C[C@H](Nc2ccccc2C(=O)c2ccccc2)C(=O)O)cc1,–,inactive
CC[C@H](C)[C@@H](C(=O)O)n1sc2ccccc2c1=O,–,inactive

# Molecular target: guinea pig Leukotriene D4 Receptor (LTD4), CYSLTR1 (gene 100135514) (UniProt Q2NNR5)
# Sequence (Q2NNR5 whole entry, looked up): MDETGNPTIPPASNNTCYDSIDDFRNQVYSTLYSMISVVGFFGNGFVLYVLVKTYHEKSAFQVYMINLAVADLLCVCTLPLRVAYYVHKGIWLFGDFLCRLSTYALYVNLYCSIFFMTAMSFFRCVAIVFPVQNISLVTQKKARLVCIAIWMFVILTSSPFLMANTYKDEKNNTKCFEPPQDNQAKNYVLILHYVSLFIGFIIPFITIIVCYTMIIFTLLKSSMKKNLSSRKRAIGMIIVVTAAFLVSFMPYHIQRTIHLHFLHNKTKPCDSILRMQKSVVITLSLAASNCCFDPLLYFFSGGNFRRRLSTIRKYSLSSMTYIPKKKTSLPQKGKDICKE
# Test: NVS_GPCR_gLTD4: NovaScreen (NVS) G Protein-Coupled Receptor Assay for guinea pig Leukotriene D4 Receptor (LTD4) (AID 2283248)
# Summary of the method: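 Guinea pig lung membrane preparation; bound radioligand measured by filter scintillation after 1 h, loss of signal versus DMSO marking displacement. Compounds tested at 25 uM in duplicate, hits retested to max 50 uM.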
Structure (SMILES),outcome,AC50
CCCCCCCC(=O)O,inactive,–
CCCCCCCCCCCCc1ccccc1S(=O)(=O)O,–,25 µM (active)
Cc1cc(CCN2CCN(c3nsc4ccccc34)CC2)cc2c1NC(=O)CC2(C)C,inactive,–
Cc1oc(-c2ccccc2)nc1CCOc1ccc(C[C@H](Nc2ccccc2C(=O)c2ccccc2)C(=O)O)cc1,inactive,–
CC[C@H](C)[C@@H](C(=O)O)n1sc2ccccc2c1=O,inactive,–

# Molecular target: human Serotonin, 5-Hydroxytryptamine Receptor 2A (5HT2A), HTR2A (gene 3356) (UniProt P28223)
# Sequence (P28223 whole entry, looked up): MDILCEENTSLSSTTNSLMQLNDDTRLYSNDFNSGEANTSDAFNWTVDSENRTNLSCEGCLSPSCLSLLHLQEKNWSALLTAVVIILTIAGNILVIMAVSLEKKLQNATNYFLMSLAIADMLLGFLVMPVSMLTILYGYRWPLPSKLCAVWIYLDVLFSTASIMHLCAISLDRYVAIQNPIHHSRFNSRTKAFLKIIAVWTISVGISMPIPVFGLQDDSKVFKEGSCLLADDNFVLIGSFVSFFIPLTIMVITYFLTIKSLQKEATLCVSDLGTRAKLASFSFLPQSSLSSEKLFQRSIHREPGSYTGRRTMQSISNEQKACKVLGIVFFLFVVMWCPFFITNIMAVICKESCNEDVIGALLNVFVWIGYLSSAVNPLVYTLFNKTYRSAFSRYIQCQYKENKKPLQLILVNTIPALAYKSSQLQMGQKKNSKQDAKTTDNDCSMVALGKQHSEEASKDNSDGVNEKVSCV
# Test: NVS_GPCR_h5HT2A: NovaScreen (NVS) G Protein-Coupled Receptor Assay for human Serotonin, 5-Hydroxytryptamine Receptor 2A (5HT2A) (AID 2283249)
# Summary of the method: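 Radioligand displacement on human cortex tissue extract, counted by filtration and scintillation 1.5 h post-dosing. Initial single-concentration screen at 25 uM in duplicate, concentration series in follow-up; DMSO as baseline.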
Structure (SMILES),AC50,outcome
CCCOc1sc(C(=O)N2CCC(c3cc(CN)ccc3F)CC2)c(C)c1Br,14.3 µM (active),–
CC(C)(C)c1cc(C(C)(C)C)c(O)c(C(C)(C)C)c1,–,inactive
CN1CCN(c2ccccc2/C=C2\SCCN(c3ccc(Cl)c(Cl)c3)C2=O)CC1,1.9 µM (active),–
CC(=O)NC1(c2cccc(F)c2)CCN(CC[C@@]2(c3ccc(Cl)c(Cl)c3)CN(c3ccccc3)C(=O)CO2)CC1,1.9 µM (active),–
O=c1c(-c2ccc(O)cc2)coc2cc(O)ccc12,–,inactive

# Test system: guinea pig Muscarinic, Peripheral (Mperiperal) Receptor, Non-selective Binding, gene 100379235
# Test: NVS_GPCR_gMPeripheral_NonSelective: NovaScreen (NVS) G Protein-Coupled Receptor Assay for guinea pig Muscarinic, Peripheral (Mperiperal) Receptor, Non-selective Binding (AID 2283250)
# Description: NVS_GPCR_gMPeripheral_NonSelective is a biochemical, single-readout assay that uses extracted gene-proteins from Guinea pig bladder membranes in a tissue-based cell-free assay. Measurements were taken 1 hour after chemical dosing in a 48-well plate.NVS_GPCR_gMPeripheral_NonSelective is one of one assay component(s) measured or calculated from the NVS_GPCR_gMPeripheral_NonSelective assay. It is designed to make measurements of radioligand binding, a form of binding reporter, as detected with scintillation counting signals by Filter-based radiodetection technology.Data from the assay component NVS_GPCR_gMPeripheral_NonSelective was analyzed into 1 assay endpoint. This assay endpoint, NVS_GPCR_gMPeripheral_NonSelective, was analyzed in the positive analysis fitting direction relative to DMSO as the negative control and baseline of activity. Using a type of binding reporter, loss-of-signal activity can be used to understand changes in the binding as they relate to the gene Chrm3. Furthermore, this assay endpoint can be referred to as a primary readout, because the performed assay has only produced 1 assay endpoint. To generalize the intended target to other relatable targets, this assay endpoint is annotated to the gpcr intended target family, where the subfamily is rhodopsin-like receptor.
# Binding assays used specific radioligands (tritiated, iodinated) with non-radioactive competitive displacement ligands in agonist or antagonist protocols (as indicated) and various reference compounds and inhibitors to titrate specific binding to receptors and transporters. Most enzyme assays (CYPs, kinases, phosphatases, proteases, HDACs) used recombinant protein and specific substrates (fluorescence mostly, some colorimetric and radioactive) and inhibitors, followed by a biochemical separation of substrate and product. All assays for the biochemical HTS were initially run in duplicate at a single concentration (10 uM for CYP450 assays and 25 uM for all others). Assay-chemical combinations meeting a pre-defined threshold (e.g., 30% inhibition and other criteria defined below) were then run in singleton concentration-response format with maximum concentration of 20 uM for CYPs and 50 uM for all others. Each assay was run with positive and negative controls, and concurrent controls on every plate. The follow-up (secondary) screen tested active chemical-pairs in concentration series, as well as a few additional assays not tested in the primary screen, some selected negative inactives, and several cases re-run in the concentration series for confirmatory purposes.
Structure (SMILES),AC50,outcome
CCCOc1sc(C(=O)N2CCC(c3cc(CN)ccc3F)CC2)c(C)c1Br,23.2 µM (active),–
CN1CCC[C@H]1c1cccnc1,–,inactive
CCN(CC)CCNc1ccc(CNC=O)c2sc3ccc(OC)cc3c(=O)c12,5.83 µM (active),–
CCCCCCCC(=O)O,–,inactive
CC(=O)NC1(c2cccc(F)c2)CCN(CC[C@@]2(c3ccc(Cl)c(Cl)c3)CN(c3ccccc3)C(=O)CO2)CC1,20.8 µM (active),–

# Molecular target: human Serotonin, 5-Hydroxytryptamine Receptor 5A (5HT5A), HTR5A (gene 3361) (UniProt P47898)
# Sequence (P47898 whole entry, looked up): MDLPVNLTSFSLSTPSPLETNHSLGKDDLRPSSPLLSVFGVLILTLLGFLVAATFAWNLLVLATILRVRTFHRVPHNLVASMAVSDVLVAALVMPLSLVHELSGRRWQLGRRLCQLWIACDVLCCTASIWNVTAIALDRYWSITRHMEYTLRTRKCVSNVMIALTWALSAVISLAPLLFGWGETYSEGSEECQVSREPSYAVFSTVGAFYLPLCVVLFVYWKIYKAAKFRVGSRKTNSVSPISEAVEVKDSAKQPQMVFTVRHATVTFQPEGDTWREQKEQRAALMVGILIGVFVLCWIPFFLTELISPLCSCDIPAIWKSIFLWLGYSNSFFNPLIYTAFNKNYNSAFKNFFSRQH
# Test: NVS_GPCR_h5HT5A: NovaScreen (NVS) G Protein-Coupled Receptor Assay for human Serotonin, 5-Hydroxytryptamine Receptor 5A (5HT5A) (AID 2283251)
# Summary of the method: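 Membranes from HEK293 cells, radioligand binding read by filtration and scintillation after 1 h. Single-concentration duplicate testing at 25 uM, then concentration-response for actives; positive-direction fitting relative to DMSO.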
Structure (SMILES),outcome,AC50
O=C(O)Cc1cc(I)c(Oc2cc(I)c(O)c(I)c2)c(I)c1,inactive,–
NC(=O)N1C(=O)C(C(=O)c2cc(Cl)cs2)c2cc(F)c(Cl)cc21 (centres undefined),–,41.3 µM (active)
CCCOc1sc(C(=O)N2CCC(c3cc(CN)ccc3F)CC2)c(C)c1Br,–,15.1 µM (active)
CCC(=C(c1ccc(O)cc1)c1ccc(OCCN(C)C)cc1)c1ccccc1,–,3.32 µM (active)
NC(=O)N(O)[C@@H]1C=C[C@H](Oc2cccc(Oc3ccc(F)cc3)c2)C1,–,14 µM (active)
CCN(CC)CCNc1ccc(CNC=O)c2sc3ccc(OC)cc3c(=O)c12,–,4.96 µM (active)
CN1CCN(c2ccccc2/C=C2\SCCN(c3ccc(Cl)c(Cl)c3)C2=O)CC1,–,0.302 µM (active)
CCCCCCCCCCCCc1ccccc1S(=O)(=O)O,–,6.39 µM (active)
CC[C@H](c1ccc(O)cc1)[C@@H](CC)c1ccc(O)cc1,–,1.69 µM (active)
Cc1oc(-c2ccccc2)nc1CCOc1ccc(C[C@H](Nc2ccccc2C(=O)c2ccccc2)C(=O)O)cc1,–,9.5 µM (active)
CC(=O)NC1(c2cccc(F)c2)CCN(CC[C@@]2(c3ccc(Cl)c(Cl)c3)CN(c3ccccc3)C(=O)CO2)CC1,–,28.3 µM (active)

# Molecular target: guinea pig Opioid, Kappa 1 Receptor (OpiateK), OPRK1 (gene 100135587) (UniProt P41144)
# Sequence (P41144 whole entry, looked up): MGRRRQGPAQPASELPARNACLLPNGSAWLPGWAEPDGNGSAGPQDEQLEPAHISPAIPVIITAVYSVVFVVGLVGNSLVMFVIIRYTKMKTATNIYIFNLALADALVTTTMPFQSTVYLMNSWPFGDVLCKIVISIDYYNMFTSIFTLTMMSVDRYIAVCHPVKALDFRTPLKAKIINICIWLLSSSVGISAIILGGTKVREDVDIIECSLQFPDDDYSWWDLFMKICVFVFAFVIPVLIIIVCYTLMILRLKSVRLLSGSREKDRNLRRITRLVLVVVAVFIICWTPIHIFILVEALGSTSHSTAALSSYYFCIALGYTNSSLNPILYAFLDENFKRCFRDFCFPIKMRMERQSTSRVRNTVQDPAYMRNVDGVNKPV
# Test: NVS_GPCR_gOpiateK: NovaScreen (NVS) G Protein-Coupled Receptor Assay for guinea pig Opioid, Kappa 1 Receptor (OpiateK) (AID 2283252);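 further: active means reduced radioligand binding relative to DMSO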
# Summary of the method: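 Radioligand binding to kappa opioid receptor in guinea pig cerebellar membranes, read by filtration and scintillation at 2 h. Compounds first tested in duplicate at 25 uM, then actives in concentration series; signal loss fitted against DMSO.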
Structure (SMILES),outcome,AC50
CCCOc1sc(C(=O)N2CCC(c3cc(CN)ccc3F)CC2)c(C)c1Br,inactive,–
CCN(CC)CCNc1ccc(CNC=O)c2sc3ccc(OC)cc3c(=O)c12,–,25 µM (active)
CCCCCCCC(=O)O,inactive,–
CN1CCN(c2ccccc2/C=C2\SCCN(c3ccc(Cl)c(Cl)c3)C2=O)CC1,–,3.39 µM (active)
CCCCCCCCCCCCc1ccccc1S(=O)(=O)O,inactive,–
CC[C@H](c1ccc(O)cc1)[C@@H](CC)c1ccc(O)cc1,inactive,–
C#C[C@]1(O)CC[C@H]2[C@@H]3CCC4=CC(=O)CC[C@@H]4[C@H]3CC[C@@]21C,inactive,–
CC(=O)NC1(c2cccc(F)c2)CCN(CC[C@@]2(c3ccc(Cl)c(Cl)c3)CN(c3ccccc3)C(=O)CO2)CC1,–,20.8 µM (active)
CC[C@H](C)[C@@H](C(=O)O)n1sc2ccccc2c1=O,–,12.7 µM (active)
